Measured values from PubChem BioAssay (NCI).
Compounds without any hit were thinned out: in the full panel of roughly 79,000, 15% have a hit. Activity calls are given as the source filed them. Rule as the data show it: active = growth inhibition above about 70%; inactive = the rest. Where a SMILES comes first, the peptide text is derived from it. [ ]: non-standard residue; d: D form. The star is where a group is joined. NMeAc5c = CNC1(C(=O)O)CCCC1; Boc = CC(C)(C)OC(=O)*; OBn = c1ccc(CO*)cc1

How the values were obtained:
[1] = NCI Yeast Anticancer Drug Screen. Data for the rad50 strain (AID 155);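 also: 0% = growth of vehicle-only cultures of the same strain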; conditions: S. cerevisiae rad50 strain growth inhibition; at 50.0 µM; active compounds read high
How it was run: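 A DNA repair-deficient yeast mutant serves as the test organism; compound-induced growth inhibition is calculated against vehicle-treated cells.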

[2] = NCI Yeast Anticancer Drug Screen. Data for the mec2-1 strain (AID 157); conditions: S. cerevisiae mec2-1 strain, at 50.0 µM, active compounds read high
How it was run: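 Yeast mec2-1 mutant treated with compound. Readout: growth inhibition vs vehicle controls.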

[3] = NCI Yeast Anticancer Drug Screen. Data for the sgs1 mgt1 strain (AID 161);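 also: 0% = growth of cultures given vehicle only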; conditions: S. cerevisiae sgs1 mgt1 strain, at 50.0 µM, active compounds read high
How it was run: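 Mutant yeast exposed to compound; growth scored against vehicle-only wells.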

[4] = NCI Yeast Anticancer Drug Screen. Data for the cln2 rad14 strain (AID 165);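 also: 0% = growth equal to vehicle treated cultures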; conditions: S. cerevisiae cln2 rad14 strain, at 50.0 µM, active compounds read high
How it was run: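 cln2 rad14 yeast strain; compound exposure; growth inhibition read vs vehicle controls.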

[5] = NCI Yeast Anticancer Drug Screen. Data for the bub3 strain (AID 167); conditions: S. cerevisiae bub3 mutant strain, at 50.0 µM, active compounds read high
How it was run: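 Inhibition values come from growth of compound-treated mutant yeast normalised to vehicle-treated controls.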

[6] = NCI Yeast Anticancer Drug Screen. Data for the mlh1 rad18 strain (AID 175); conditions: S. cerevisiae mlh1 rad18 strain growth inhibition; at 50.0 µM; active compounds read high
How it was run: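 Yeast w/ defined DNA-repair lesions; compound exposure; growth vs vehicle controls → % inhibition.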

Measured: growth inhibition

O=C1c2ccccc2C(=O)c2c1c([N+](=O)[O-])c1c(c2[N+](=O)[O-])OCO1
inactive: [1] 7.15% | [2] 0.15% | [3] 21.8% | [4] -0.15% | [5] 14.1% | [6] 31.2%

Cc1ccc2cccc3c2c1CC1(C3=O)S(=O)(=O)OCCOS1(=O)=O
inactive: [1] 9.2% | [2] 4.45% | [3] 20.1% | [4] 14.7% | [5] 39% | [6] -2.3%

NC(=O)N/N=C(\c1ccccc1)C1CCCCc2ccccc21 (stereo unspecified)
inactive: [1] 48.5% | [2] 20.6% | [3] 33.2% | [4] 9.95% | [5] 43% | [6] 48%

CN(C)N=Nc1ccc(C(=O)N/N=C/c2ccccc2[N+](=O)[O-])cc1
inactive: [1] -13.8% | [2] 1.2% | [3] -16.6% | [4] -18.2% | [5] -14.7% | [6] -40.8%

CC(=O)/C=C\C(=O)NNS(=O)(=O)c1ccc(C)cc1
inactive: [1] 20.6% | [2] 12.7% | [3] -1.75% | [4] 9.35% | [5] 34.1% | [6] 46.7%

COc1ccc(C2=NOC(c3ccc(OC)cc3)C2)cc1 (stereo unspecified)
inactive: [1] -6.85% | [2] -18.3% | [3] -7.25% | [4] -13.8% | [5] 6.05% | [6] 9.55%

O=C1CSC(c2ccc(F)cc2)N1c1nncs1 (stereo unspecified)
inactive: [1] 5.2% | [2] 3.65% | [3] 9.7% | [4] 3.6% | [5] 31.6% | [6] 7.45%

CCNC(=O)OCc1c(COC(=O)NCC)c(-c2ccc(Cl)c(Cl)c2)n2c1CCC2
inactive: [1] 27.4% | [2] 24.8% | [3] 35.4% | [4] 66.5% | [5] 10.4% | [6] 40.8%

CC1C2=C(CCCC2=O)O/C1=N\O (stereo unspecified)
inactive: [1] 11.4% | [2] -6.85% | [3] -0.85% | [4] -24.9% | [5] 6.7% | [6] 12.2%

COc1ccc(C2=CSc3ccccc3N2)cc1
inactive: [1] 11.2% | [2] 15.8% | [3] 42.3% | [4] 6.1% | [5] 36.3% | [6] 11.4%

O=C(Nc1ccc(Cl)cc1[N+](=O)[O-])Oc1ccc(C(=O)OCc2ccccc2)cc1
active: [1] 76.3% | [2] 75.1% | [3] 71.5% | [5] 84.2% | [6] 78.1%
inactive: [4] 48.5%

NC(=O)c1cccc(NC=O)c1
inactive: [1] 5.3% | [2] 6% | [3] 22.1% | [4] 29.7% | [5] 4.45% | [6] 25.8%

C[Si](C)(C)COC(N)=O
inactive: [1] -5.5% | [2] 10.8% | [3] -12.4% | [4] 8.1% | [5] 9.4% | [6] 0.45%

Cn1c(CBr)nc2c1C(=O)c1nc[nH]c(=O)c1C2=O
inactive: [1] 32% | [2] 0.55% | [3] 37.6% | [4] 11.8% | [5] 3.4% | [6] 31.6%

CC(C)(C)CI
inactive: [1] 15.6% | [2] 3.85% | [3] 7.65% | [4] 4.9% | [5] -11.2% | [6] -35.3%

CC1SCC(C)(C)NC1=O (stereo unspecified)
inactive: [1] 3.85% | [2] 5.15% | [3] -3.95% | [4] -8.5% | [5] 5.7% | [6] 0.55%

c1scc2c1COCCOCCOCCOCc1cscc1COCCOCCOCCOC2
inactive: [1] -20.2% | [2] -26.1% | [3] -38.4% | [4] 26.6% | [5] -30.4% | [6] -46.5%

CCCCCCCCCCCCCCCCSC1=C(Cl)C(=O)C(OC)=C(OC)C1=O
inactive: [1] 25.6% | [2] -4.7% | [3] 21.1% | [4] -26% | [5] 0.25% | [6] 9.4%

O=C(NNc1ccccc1)NNc1ccccc1
inactive: [1] 32.8% | [2] 21.4% | [3] 45.3% | [4] 46.3% | [5] 20.8% | [6] 29.8%

COC(=O)c1ccccc1OC(=S)N(C)C
inactive: [1] -8.75% | [2] -11.4% | [3] -8.45% | [4] -29.1% | [5] 0.75% | [6] -17.4%

CN(C)C(=O)Sc1ccc(N(C)C)cc1
inactive: [1] -5.15% | [2] -17.9% | [3] -11.3% | [4] -25.2% | [5] 15.1% | [6] -23.2%

C=CS(=O)(=O)c1ccc(NC(=O)Nc2ccc(Cl)cc2)cc1
inactive: [1] -0.55% | [2] 1.7% | [3] -8.8% | [4] 12.8% | [5] 1.25% | [6] 5.85%

CC12CC(=O)OC(C1)C(=O)c1ccccc12 (stereo unspecified)
inactive: [1] 8.9% | [2] 16.1% | [3] 2.85% | [4] 4.45% | [5] 1.7% | [6] -3.15%

O=C(O)C1=NN(c2ccc(S(=O)(=O)O)cc2)C(=O)C1N=Nc1ccc(S(=O)(=O)O)cc1 (stereo unspecified)
inactive: [1] 7.3% | [2] -0.6% | [3] 17.1% | [4] 16.9% | [5] -1% | [6] 13%

O=C(O)C1C=CC2OC2C1C(=O)O (stereo unspecified)
inactive: [1] 2.9% | [2] -28.2% | [3] -5.95% | [4] -31.9% | [5] 1.1% | [6] 4.7%

O=C(O)CCC(=O)OCc1ccccc1
inactive: [1] 3.15% | [2] 22.6% | [3] -22.1% | [4] -16.6% | [5] -11.2% | [6] 0.8%

c1ccc(CSc2ncnc3oc(-c4ccccc4)nc23)cc1
inactive: [1] 22.5% | [2] 17.2% | [3] 13.6% | [4] 11.2% | [5] 24% | [6] 16.4%

FC(F)(F)c1cccc2[nH]cnc12
inactive: [1] -24.6% | [2] -2.85% | [3] 6.25% | [4] -12.4% | [5] -4.65% | [6] 2.3%

O=[N+]([O-])c1cccc(/C=C/c2cc(N(CCO)CCO)c3ccccc3n2)c1
inactive: [1] 48.1% | [2] 12.8% | [3] 11.1% | [4] 3.5% | [5] -6.6% | [6] 22.2%

CCOC(=O)C(C)(Br)C(Br)c1ccc([N+](=O)[O-])cc1 (stereo unspecified)
active: [1] 96.8% | [2] 93.2% | [3] 96.9% | [5] 80.9% | [6] 97%
inactive: [4] 42.7%

CNc1nc(N(C)C)nc(N(C)C)n1
inactive: [1] 25.2% | [2] 16.9% | [3] 15.6% | [4] 28.9% | [5] 26.8% | [6] 26.6%

CCCCCN(CCCCC)c1ccc(/C=C/c2ccnc3ccccc23)cc1
inactive: [1] 1.6% | [2] 7.05% | [3] 22.9% | [4] -15.7% | [5] -10.2% | [6] 14.6%

CCN(C(=O)CCl)c1ccccc1
inactive: [1] 15% | [2] 0.35% | [3] -0.1% | [4] -12.6% | [5] -7.25% | [6] 14.2%

CC(=O)c1c(C)n(-c2ccccc2)c2c1nnc1ccccc12
inactive: [1] 3.3% | [2] 3.65% | [3] 22.2% | [4] -8.65% | [5] -5.65% | [6] 4.15%

O=S(=O)(O)C1=CC(=N/Cl)/C=CC/1=N\Cl
inactive: [1] -25.8% | [2] -23.8% | [3] -14.6% | [4] -4.15% | [5] -42% | [6] -25.2%

Cn1c(=O)c2c(ncn2CCSCC2=NS(=O)(=O)c3cc(S(N)(=O)=O)c(C(F)(F)F)cc3N2)n(C)c1=O
inactive: [1] 2.8% | [2] 1.75% | [3] -6.5% | [4] -35.6% | [5] 14.1% | [6] 4.95%

O=C1C/C(=C/c2ccccc2[N+](=O)[O-])C(=O)N1c1ccccc1
inactive: [1] 16.4% | [2] 4.35% | [3] 13.4% | [4] -36.1% | [5] 3.8% | [6] 11.2%

CC1(C)C(=O)N=C(N)N1C(=O)OCc1ccccc1
inactive: [1] -11.9% | [2] -4.45% | [3] -6.6% | [4] 13.8% | [5] -10% | [6] -17.5%

CN(C(=O)C(Cc1ccccc1)NC(=O)OC(C)(C)C)C1(C(=O)NC(Cc2ccccc2)C(=O)OCc2ccccc2)CCCC1 (stereo not drawn) (Boc-Phe-[NMeAc5c]-Phe-OBn; configuration not given here)
inactive: [1] -3.35% | [2] 15.6% | [3] -4.5% | [4] 11.8% | [5] 8.6% | [6] 13.6%

N#CC1C(=O)NC(=S)NC1c1ccc(Cl)c(Cl)c1 (stereo unspecified)
inactive: [1] -3.15% | [2] -16.9% | [3] -25.9% | [4] -19.6% | [5] -13.8% | [6] -5.25%

O=c1n(-c2ccccc2)c(=O)n2n1C1C3C4C5C1C5C2C43 (stereo unspecified)
inactive: [1] -8.4% | [2] 8.95% | [3] 12.3% | [4] 5.85% | [5] 5% | [6] 12.8%
